# Molecular target: DSPP
# Assay: pooled miR-30 sensor sort-seq; sequence = guide strand
# Details: shRNA
# Note: reference of the scale not given here.
row,Sequence,sensor-assay potency score (higher = more potent)
1,TATGTTGACAACCTCTCCTTGT,0.37
2,TTGTGTCTTGACATTGCCTTTG,-0.762
3,TACTTGAGGTCCATCTTCTTGG,-0.264
4,TCTATCACCTTCATGCACCAGG,0.183
5,TATGTAGAAAAACTCTTCCCTC,-0.0837
6,TTGCTGTCACTGCTGTCGCTGC,-0.804
7,TATCACTGTCATCATCTTCTGC,-0.312
8,TTATTAGTGTCTGATGTGCTAT,-0.602
9,TTGCTGCTGTCTGACTTGCTGT,-1.02
10,TTGGACAACAGCGACATCCTCA,0.0891
11,TTTTTCGACATGTCTCTCCAGT,-0.00978
12,TATTCTTATCAGTATTTCCATT,-0.803
13,TTCACTTGTATTACCCTCGTTT,0.22
14,TACTATCTGAATTTTGACCTAT,0.43
15,TTCACTGCTATCACTGCTGTTG,-0.29
16,TGTACTGACACATTTGATCTTG,0.307
17,TTTATCCTCTTTACCTTCGTTG,-0.331
